This passage reports binding signal results from paper PMC7862700, “An all-to-all approach to the identification of sequence-specific readers for epigenetic DNA modifications on cytosine”.

Assay in all cases: DAPPL (digital affinity profiling via proximity ligation, sequencing); 10 mM Tris-HCl pH 7.5, 50 mM NaCl, 1 mM DTT, 4% glycerol, room temperature, 30 min; GST-TFs on glutathione beads, 16-mer random dsDNA library, 0.1% formaldehyde crosslink after washing; high values mean tight binding
Settings in all cases: protein: recombinant; tags: N-terminal GST; dsDNA, one strand shown

Experiment [1] deals with T1, FLI1 (Homo sapiens, UniProt Q01543 1-452).
T1 sequence: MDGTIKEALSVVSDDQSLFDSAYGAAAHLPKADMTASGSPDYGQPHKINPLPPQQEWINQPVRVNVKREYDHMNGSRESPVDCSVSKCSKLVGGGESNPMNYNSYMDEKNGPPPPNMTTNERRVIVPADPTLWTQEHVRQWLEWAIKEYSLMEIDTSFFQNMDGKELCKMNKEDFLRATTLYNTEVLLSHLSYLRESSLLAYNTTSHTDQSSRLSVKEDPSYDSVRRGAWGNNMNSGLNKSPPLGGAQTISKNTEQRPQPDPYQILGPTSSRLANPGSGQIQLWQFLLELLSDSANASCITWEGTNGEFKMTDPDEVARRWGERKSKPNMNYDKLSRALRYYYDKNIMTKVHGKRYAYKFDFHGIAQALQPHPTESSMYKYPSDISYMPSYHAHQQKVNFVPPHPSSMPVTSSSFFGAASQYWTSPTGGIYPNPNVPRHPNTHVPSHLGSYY
Put shortly:
(§1)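 Human transcription factors fused to GST were expressed in yeast, captured on glutathione beads, given DNA barcodes and pooled with a GST-only negative control. Pools were incubated with 200 nmole of a 16-mer random double-stranded DNA library in Tris/NaCl/DTT/glycerol buffer at room temperature for 30 min. They were then washed, crosslinked with 0.1% formaldehyde, proximity-ligated (BsaI/T4 ligase, 1 h, 37 °C), PCR-amplified and sequenced on an Illumina NextSeq500. Binding signal is each 6-mer's read frequency for a factor divided by its frequency for the GST control.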

Experiment [2] deals with T2, ELK1 (Homo sapiens, UniProt P19419 1-428).
T2 sequence: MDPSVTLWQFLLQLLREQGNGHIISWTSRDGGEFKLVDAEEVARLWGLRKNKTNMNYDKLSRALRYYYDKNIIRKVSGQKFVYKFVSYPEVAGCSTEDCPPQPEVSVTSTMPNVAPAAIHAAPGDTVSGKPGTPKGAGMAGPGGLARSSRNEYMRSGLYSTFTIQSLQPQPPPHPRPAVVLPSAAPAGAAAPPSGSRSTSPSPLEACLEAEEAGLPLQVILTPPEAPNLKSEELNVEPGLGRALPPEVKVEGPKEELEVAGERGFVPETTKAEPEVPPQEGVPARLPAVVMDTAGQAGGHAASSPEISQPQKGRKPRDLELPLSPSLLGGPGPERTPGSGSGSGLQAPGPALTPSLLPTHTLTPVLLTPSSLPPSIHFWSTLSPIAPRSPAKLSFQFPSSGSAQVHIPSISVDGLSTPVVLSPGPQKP
Put shortly:
as §1

For experiment [3], the target named is T3, GABPA (Homo sapiens, UniProt Q06546 1-454).
T3 sequence: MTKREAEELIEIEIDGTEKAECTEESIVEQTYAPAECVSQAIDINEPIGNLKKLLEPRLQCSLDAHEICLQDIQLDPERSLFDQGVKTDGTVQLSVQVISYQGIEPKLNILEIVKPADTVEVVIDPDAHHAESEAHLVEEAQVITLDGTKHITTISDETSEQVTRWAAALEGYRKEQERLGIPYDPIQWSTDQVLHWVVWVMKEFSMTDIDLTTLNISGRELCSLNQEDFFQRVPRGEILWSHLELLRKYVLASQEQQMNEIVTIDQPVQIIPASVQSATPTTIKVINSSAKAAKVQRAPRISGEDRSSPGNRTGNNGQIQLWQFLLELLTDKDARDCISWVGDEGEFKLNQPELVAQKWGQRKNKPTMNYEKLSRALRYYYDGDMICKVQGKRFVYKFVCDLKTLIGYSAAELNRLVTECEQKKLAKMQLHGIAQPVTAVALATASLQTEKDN
Put shortly: as §1

For experiment [4], the target named is T4, ERG (Homo sapiens, UniProt P11308 1-479).
T4 sequence: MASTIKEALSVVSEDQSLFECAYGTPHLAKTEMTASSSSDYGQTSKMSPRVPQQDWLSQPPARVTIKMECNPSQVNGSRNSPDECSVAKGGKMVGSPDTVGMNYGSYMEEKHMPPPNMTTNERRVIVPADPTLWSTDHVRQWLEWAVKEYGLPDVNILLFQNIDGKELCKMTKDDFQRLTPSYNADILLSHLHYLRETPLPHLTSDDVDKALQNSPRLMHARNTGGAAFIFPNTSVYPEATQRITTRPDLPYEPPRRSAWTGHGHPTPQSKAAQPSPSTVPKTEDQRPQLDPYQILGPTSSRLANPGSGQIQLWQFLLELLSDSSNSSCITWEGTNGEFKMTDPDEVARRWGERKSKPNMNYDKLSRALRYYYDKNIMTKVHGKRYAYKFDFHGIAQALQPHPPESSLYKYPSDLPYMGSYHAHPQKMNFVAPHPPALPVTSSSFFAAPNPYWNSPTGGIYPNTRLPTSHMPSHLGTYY
Put shortly:
as §1

The target in experiment [5] is ELF1 (Homo sapiens, UniProt P32519 1-619). Put shortly: as §1
ELF1, sequence (P32519 whole entry): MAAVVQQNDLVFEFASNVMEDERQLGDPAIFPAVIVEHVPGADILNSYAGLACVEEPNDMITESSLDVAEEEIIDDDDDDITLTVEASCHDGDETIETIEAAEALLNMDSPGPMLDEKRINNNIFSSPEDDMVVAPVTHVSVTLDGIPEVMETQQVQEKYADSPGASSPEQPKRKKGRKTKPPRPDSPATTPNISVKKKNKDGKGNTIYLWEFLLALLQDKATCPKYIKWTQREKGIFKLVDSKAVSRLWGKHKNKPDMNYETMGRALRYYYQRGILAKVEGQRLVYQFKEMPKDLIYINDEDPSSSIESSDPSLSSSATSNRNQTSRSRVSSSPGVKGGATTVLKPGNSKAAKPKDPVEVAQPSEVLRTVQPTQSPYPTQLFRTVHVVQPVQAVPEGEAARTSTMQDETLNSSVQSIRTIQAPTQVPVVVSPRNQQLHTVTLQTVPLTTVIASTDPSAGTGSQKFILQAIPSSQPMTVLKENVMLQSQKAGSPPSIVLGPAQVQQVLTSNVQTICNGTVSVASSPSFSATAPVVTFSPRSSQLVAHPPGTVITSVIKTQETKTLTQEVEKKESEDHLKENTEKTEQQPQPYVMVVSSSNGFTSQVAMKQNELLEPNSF
The target in experiment [6] is T5, EHF (Homo sapiens, UniProt Q9NZC4 1-300).
T5 sequence: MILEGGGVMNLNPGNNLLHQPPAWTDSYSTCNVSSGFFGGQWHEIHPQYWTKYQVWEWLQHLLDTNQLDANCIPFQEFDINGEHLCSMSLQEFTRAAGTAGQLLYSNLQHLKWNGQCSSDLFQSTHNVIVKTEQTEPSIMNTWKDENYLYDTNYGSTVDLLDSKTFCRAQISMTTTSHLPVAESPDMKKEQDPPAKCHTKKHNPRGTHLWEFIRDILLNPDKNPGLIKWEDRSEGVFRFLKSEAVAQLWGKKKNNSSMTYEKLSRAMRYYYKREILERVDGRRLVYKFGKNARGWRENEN
Put shortly:
as §1

For experiment [7], the target named is SPI1 (Homo sapiens, UniProt P17947 1-270). Put shortly: as §1
The target in experiment [8] is SPIB (Homo sapiens, UniProt Q01892 1-262). Put shortly:
as §1

The target in experiment [9] is T6, ELK3 (Homo sapiens, UniProt P41970 1-407).
T6 sequence: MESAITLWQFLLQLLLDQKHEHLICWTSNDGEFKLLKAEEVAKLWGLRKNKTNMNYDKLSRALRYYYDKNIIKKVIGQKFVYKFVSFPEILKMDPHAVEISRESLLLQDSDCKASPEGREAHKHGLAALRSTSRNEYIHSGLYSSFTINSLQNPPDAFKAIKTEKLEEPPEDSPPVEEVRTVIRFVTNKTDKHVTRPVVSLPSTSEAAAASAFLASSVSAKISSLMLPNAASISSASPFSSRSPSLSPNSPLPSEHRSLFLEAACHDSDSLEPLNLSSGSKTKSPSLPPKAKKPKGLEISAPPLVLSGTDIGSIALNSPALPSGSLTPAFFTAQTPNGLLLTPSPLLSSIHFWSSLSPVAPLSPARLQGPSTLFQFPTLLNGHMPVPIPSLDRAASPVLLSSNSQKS
Put shortly:
as §1

SPIB, sequence (Q01892 whole entry): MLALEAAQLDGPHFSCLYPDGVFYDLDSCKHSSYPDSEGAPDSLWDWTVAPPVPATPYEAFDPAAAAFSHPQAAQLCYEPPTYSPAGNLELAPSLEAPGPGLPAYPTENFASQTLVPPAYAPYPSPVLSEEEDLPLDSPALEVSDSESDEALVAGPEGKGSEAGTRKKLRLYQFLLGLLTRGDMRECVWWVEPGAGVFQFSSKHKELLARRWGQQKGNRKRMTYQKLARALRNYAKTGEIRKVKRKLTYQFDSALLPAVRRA

As to GAATTG, the binding signal in experiment [1] was 1.15 fold enrichment (6-mer frequency, TF over GST control); in [2], 1.12 fold enrichment (6-mer frequency, TF over GST control); in experiment [3] it was 1.09 fold enrichment (6-mer frequency, TF over GST control); in experiment [4], 1.1 fold enrichment (6-mer frequency, TF over GST control); in experiment [5], 1.11 fold enrichment (6-mer frequency, TF over GST control); in experiment [6], 1.12 fold enrichment (6-mer frequency, TF over GST control). The binding signal in experiment [7] was 1.17 fold enrichment (6-mer frequency, TF over GST control); in experiment [8] it was 1.21 fold enrichment (6-mer frequency, TF over GST control); in experiment [9], 1.21 fold enrichment (6-mer frequency, TF over GST control).
On to GTCTCT, for which the binding signal in experiment [1] is 1.41 fold enrichment (6-mer frequency, TF over GST control); in [2], 1.26 fold enrichment (6-mer frequency, TF over GST control); in [3], 1.31 fold enrichment (6-mer frequency, TF over GST control); in experiment [4], 1.33 fold enrichment (6-mer frequency, TF over GST control); in [5], 1.29 fold enrichment (6-mer frequency, TF over GST control); in experiment [6] it was 1.19 fold enrichment (6-mer frequency, TF over GST control). The binding signal in experiment [7] is 1.32 fold enrichment (6-mer frequency, TF over GST control); in [8] it was 1.25 fold enrichment (6-mer frequency, TF over GST control); in experiment [9], 1.14 fold enrichment (6-mer frequency, TF over GST control).
Regarding CTGTCA, the binding signal is 1.21 fold enrichment (6-mer frequency, TF over GST control) in [1]; 1.11 fold enrichment (6-mer frequency, TF over GST control) in experiment [2]; 1.2 fold enrichment (6-mer frequency, TF over GST control) in experiment [3]; 1.14 fold enrichment (6-mer frequency, TF over GST control) in experiment [4]; 1.19 fold enrichment (6-mer frequency, TF over GST control) in experiment [5]; 1.12 fold enrichment (6-mer frequency, TF over GST control) in experiment [6]. The binding signal in experiment [7] was 1.1 fold enrichment (6-mer frequency, TF over GST control); in [8], 1.15 fold enrichment (6-mer frequency, TF over GST control); in experiment [9] it was 1.08 fold enrichment (6-mer frequency, TF over GST control).
CAAGTA: the binding signal in experiment [1] is 1.09 fold enrichment (6-mer frequency, TF over GST control); in experiment [2], 1.06 fold enrichment (6-mer frequency, TF over GST control); in experiment [3] it was 1.19 fold enrichment (6-mer frequency, TF over GST control); in experiment [4], 1.03 fold enrichment (6-mer frequency, TF over GST control); in experiment [5], 1.03 fold enrichment (6-mer frequency, TF over GST control); in experiment [6] it was 1.1 fold enrichment (6-mer frequency, TF over GST control). Besides, the binding signal was 1.07 fold enrichment (6-mer frequency, TF over GST control) in [7]; 1.01 fold enrichment (6-mer frequency, TF over GST control) in experiment [8]; 1.17 fold enrichment (6-mer frequency, TF over GST control) in [9].
For ATATTG, the binding signal in experiment [1] was 1.25 fold enrichment (6-mer frequency, TF over GST control); in experiment [2], 1.31 fold enrichment (6-mer frequency, TF over GST control); in experiment [3] it was 1.32 fold enrichment (6-mer frequency, TF over GST control); in experiment [4], 1.25 fold enrichment (6-mer frequency, TF over GST control); in [5], 1.31 fold enrichment (6-mer frequency, TF over GST control); in experiment [6], 1.3 fold enrichment (6-mer frequency, TF over GST control). Moreover, the binding signal in [7] is 1.28 fold enrichment (6-mer frequency, TF over GST control); in experiment [8], 1.28 fold enrichment (6-mer frequency, TF over GST control); in experiment [9] it was 1.29 fold enrichment (6-mer frequency, TF over GST control).
In the case of GCCTCC, the binding signal in [1] is 1.29 fold enrichment (6-mer frequency, TF over GST control); in experiment [2] it was 1.34 fold enrichment (6-mer frequency, TF over GST control); in experiment [3] it was 1.23 fold enrichment (6-mer frequency, TF over GST control); in experiment [4], 1.33 fold enrichment (6-mer frequency, TF over GST control); in [5], 1.27 fold enrichment (6-mer frequency, TF over GST control); in experiment [6], 1.31 fold enrichment (6-mer frequency, TF over GST control). Further, the binding signal in [7] was 1.38 fold enrichment (6-mer frequency, TF over GST control); in experiment [8], 1.29 fold enrichment (6-mer frequency, TF over GST control); in experiment [9] it was 1.33 fold enrichment (6-mer frequency, TF over GST control).
As to GTTGCA, the binding signal in experiment [1] was 1.25 fold enrichment (6-mer frequency, TF over GST control); in experiment [2], 1.15 fold enrichment (6-mer frequency, TF over GST control); in experiment [3], 1.16 fold enrichment (6-mer frequency, TF over GST control); in experiment [4], 1.01 fold enrichment (6-mer frequency, TF over GST control); in [5], 1.14 fold enrichment (6-mer frequency, TF over GST control); in experiment [6], 1.2 fold enrichment (6-mer frequency, TF over GST control). Also, the binding signal was 1.15 fold enrichment (6-mer frequency, TF over GST control) in experiment [7]; 1.1 fold enrichment (6-mer frequency, TF over GST control) in experiment [8]; 1.25 fold enrichment (6-mer frequency, TF over GST control) in experiment [9].
Consider ACAATG, for which the binding signal in experiment [1] is 1.1 fold enrichment (6-mer frequency, TF over GST control); in experiment [2], 1.06 fold enrichment (6-mer frequency, TF over GST control); in [3], 1.17 fold enrichment (6-mer frequency, TF over GST control); in [4] it was 1.14 fold enrichment (6-mer frequency, TF over GST control); in experiment [5] it was 1.15 fold enrichment (6-mer frequency, TF over GST control); in [6], 1.09 fold enrichment (6-mer frequency, TF over GST control). The binding signal in experiment [7] is 1.06 fold enrichment (6-mer frequency, TF over GST control); in experiment [8], 1.16 fold enrichment (6-mer frequency, TF over GST control); in experiment [9], 1.08 fold enrichment (6-mer frequency, TF over GST control).
